Read-outs that look alike come from different tables or passages of the source.
What was measured:
Design in all cases: species or system human, MV4-11 + K-562 + COLO205 + SK-N-BE2 + OVCAR-8
[1] = system: AURKA; conditions: read-out: apparent Kd; compound concentrations: 100 nM and 1000 nM (sheet 'Samples'), CATDS: 7.2357375689978506E-2; n = 1
[2] = system: AURKB; conditions: read-out: apparent Kd, compound concentrations: 100 nM and 1000 nM (sheet 'Samples'), n = 1
[3] = system: BTK; conditions: read-out: apparent Kd; compound concentrations: 100 nM and 1000 nM (sheet 'Samples'), CATDS: 2.7906188232160099E-2; n = 1
[4] = system: CDK6; conditions: read-out: apparent Kd; compound concentrations: 100 nM and 1000 nM (sheet 'Samples'), CATDS: 2.6039683989772199E-2; n = 1
[5] = system: DDR1; conditions: read-out: apparent Kd; compound concentrations: 100 nM and 1000 nM (sheet 'Samples'), CATDS: 3.3765649508464002E-2; n = 1
[6] = system: DDR2; conditions: read-out: apparent Kd; compound concentrations: 100 nM and 1000 nM (sheet 'Samples'), CATDS: 2.4811754642975199E-2; n = 1
[7] = system: EPHA1; conditions: read-out: apparent Kd; compound concentrations: 100 nM and 1000 nM (sheet 'Samples'), CATDS: 5.8966427250755599E-2; n = 1
[8] = system: EPHA2; conditions: read-out: apparent Kd; compound concentrations: 100 nM and 1000 nM (sheet 'Samples'), CATDS: 2.87381973097037E-2; n = 1
[9] = system: EPHA5; conditions: read-out: apparent Kd; compound concentrations: 100 nM and 1000 nM (sheet 'Samples'), CATDS: 2.6468271871748401E-2; n = 1
[10] = system: EPHA7; conditions: read-out: apparent Kd; compound concentrations: 100 nM and 1000 nM (sheet 'Samples'), CATDS: 2.4521911619802599E-2; n = 1
[11] = system: EPHB1; conditions: read-out: apparent Kd; compound concentrations: 100 nM and 1000 nM (sheet 'Samples'), CATDS: 4.12835328689228E-2; n = 1
[12] = system: EPHB3; conditions: read-out: apparent Kd; compound concentrations: 100 nM and 1000 nM (sheet 'Samples'), CATDS: 2.2990547954998001E-2; n = 1
[13] = system: EPHB4; conditions: read-out: apparent Kd; compound concentrations: 100 nM and 1000 nM (sheet 'Samples'), CATDS: 2.6241533264211699E-2; n = 1
[14] = system: EPHB6; conditions: read-out: apparent Kd; compound concentrations: 100 nM and 1000 nM (sheet 'Samples'), CATDS: 2.2781408813982901E-2; n = 1
[15] = system: FGFR1; conditions: read-out: apparent Kd; compound concentrations: 100 nM and 1000 nM (sheet 'Samples'), CATDS: 3.1616918928168397E-2; n = 1
[16] = system: FLT4; conditions: read-out: apparent Kd; compound concentrations: 100 nM and 1000 nM (sheet 'Samples'), CATDS: 7.7146870041813295E-2; n = 1
[17] = system: GSK3A; conditions: read-out: apparent Kd; compound concentrations: 100 nM and 1000 nM (sheet 'Samples'), CATDS: 2.5407151234935001E-2; n = 1
[18] = system: GSK3B; conditions: read-out: apparent Kd; compound concentrations: 100 nM and 1000 nM (sheet 'Samples'), CATDS: 2.45501369034281E-2; n = 1
[19] = system: IRAK1; conditions: read-out: apparent Kd; compound concentrations: 100 nM and 1000 nM (sheet 'Samples'), CATDS: 2.4333511791148201E-2; n = 1
[20] = system: MAP3K5; conditions: read-out: apparent Kd; compound concentrations: 100 nM and 1000 nM (sheet 'Samples'), CATDS: 2.5132787541446201E-2; n = 1
[21] = system: MAP3K6; conditions: read-out: apparent Kd; compound concentrations: 100 nM and 1000 nM (sheet 'Samples'), CATDS: 2.24428147169137E-2; n = 1
[22] = system: PAK4; conditions: read-out: apparent Kd; compound concentrations: 100 nM and 1000 nM (sheet 'Samples'), CATDS: 2.7893369435470699E-2; n = 1
[23] = system: PDGFRB; conditions: read-out: apparent Kd; compound concentrations: 100 nM and 1000 nM (sheet 'Samples'), CATDS: 2.3035756841704998E-2; n = 1
[24] = system: PLK4; conditions: read-out: apparent Kd; compound concentrations: 100 nM and 1000 nM (sheet 'Samples'), CATDS: 9.4443768096787298E-2; n = 1
[25] = system: PTK2; conditions: read-out: apparent Kd; compound concentrations: 100 nM and 1000 nM (sheet 'Samples'), CATDS: 0.104516847999243; n = 1
[26] = system: RET; conditions: read-out: apparent Kd; compound concentrations: 100 nM and 1000 nM (sheet 'Samples'), CATDS: 0.104878429822753; n = 1
[27] = system: SLK; conditions: read-out: apparent Kd; compound concentrations: 100 nM and 1000 nM (sheet 'Samples'), CATDS: 2.57372154872102E-2; n = 1
[28] = system: STK10; conditions: read-out: apparent Kd; compound concentrations: 100 nM and 1000 nM (sheet 'Samples'), CATDS: 4.1679333810588297E-2; n = 1
[29] = system: TEC; conditions: read-out: apparent Kd; compound concentrations: 100 nM and 1000 nM (sheet 'Samples'), CATDS: 3.46380925591862E-2; n = 1
[30] = system: TGFBR1; conditions: read-out: apparent Kd; compound concentrations: 100 nM and 1000 nM (sheet 'Samples'), CATDS: 3.4751131583425202E-2; n = 1
[31] = system: TNK1; conditions: read-out: apparent Kd; compound concentrations: 100 nM and 1000 nM (sheet 'Samples'), CATDS: 3.18258683294073E-2; n = 1
[32] = system: ATM; conditions: read-out: apparent Kd; compound concentrations: 100 nM and 1000 nM (sheet 'Samples'), CATDS: 0.768793574743593; n = 1
[33] = system: CDC42BPG; conditions: read-out: apparent Kd; compound concentrations: 100 nM and 1000 nM (sheet 'Samples'), CATDS: 0.370471808138506; n = 1
[34] = system: IKBKE; conditions: read-out: apparent Kd; compound concentrations:100 nM and 1000 nM (sheet 'Samples'); n = 1
[35] = system: PIK3C3; conditions: read-out: apparent Kd; compound concentrations:100 nM and 1000 nM (sheet 'Samples'); n = 1
[36] = system: TBK1; conditions: read-out: apparent Kd; compound concentrations:100 nM and 1000 nM (sheet 'Samples'); n = 1
[37] = system: BMP2K; conditions: read-out: apparent Kd; compound concentrations:100 nM and 1000 nM (sheet 'Samples'); n = 1
[38] = system: MAP3K1; conditions: read-out: apparent Kd; compound concentrations:100 nM and 1000 nM (sheet 'Samples'); n = 1
[39] = system: MAP4K5; conditions: read-out: apparent Kd; compound concentrations:100 nM and 1000 nM (sheet 'Samples'); n = 1
[40] = system: MAPK6; conditions: read-out: apparent Kd; compound concentrations:100 nM and 1000 nM (sheet 'Samples'); n = 1
[41] = system: PIK3CD; conditions: read-out: apparent Kd; compound concentrations:100 nM and 1000 nM (sheet 'Samples'); n = 1

Structure (SMILES): CC(=O)Nc1ccc2c(c1)C(c1ccccc1Cl)=Nc1c(n[nH]c1C)N2 [RO0281752-000]
- potency estimated from few doses [1]: 151 nM
- potency estimated from few doses ([2]; CATDS: 8.33802174361232E-2): 121 nM
- potency estimated from few doses [3]: 1080 nM
- potency estimated from few doses [4]: 1320 nM
- potency estimated from few doses [5]: 658 nM
- potency estimated from few doses [6]: 1540 nM
- potency estimated from few doses [7]: 213 nM
- potency estimated from few doses [8]: 992 nM
- potency estimated from few doses [9]: 1260 nM
- potency estimated from few doses [10]: 1600 nM
- potency estimated from few doses [11]: 421 nM
- potency estimated from few doses [12]: 2020 nM
- potency estimated from few doses [13]: 1290 nM
- potency estimated from few doses [14]: 2090 nM
- potency estimated from few doses [15]: 772 nM
- potency estimated from few doses [16]: 136 nM
- potency estimated from few doses [17]: 1430 nM
- potency estimated from few doses [18]: 1600 nM
- potency estimated from few doses [19]: 1650 nM
- potency estimated from few doses [20]: 1480 nM
- potency estimated from few doses [21]: 2220 nM
- potency estimated from few doses [22]: 1080 nM
- potency estimated from few doses [23]: 2000 nM
- potency estimated from few doses [24]: 100 nM
- potency estimated from few doses [25]: 86.4 nM
- potency estimated from few doses [26]: 86 nM
- potency estimated from few doses [27]: 1370 nM
- potency estimated from few doses [28]: 413 nM
- potency estimated from few doses [29]: 620 nM
- potency estimated from few doses [30]: 615 nM
- potency estimated from few doses [31]: 760 nM

Structure (SMILES): CC(C)c1ccc(-c2cc(-c3c[nH]nc3-c3ccccn3)ccn2)cc1 [GW682841X]
- potency estimated from few doses [32]: 216 nM
- potency estimated from few doses [33]: 1220 nM

Structure (SMILES): CC(C)(C)OC(=O)NC1CCCN(c2cc(-c3ccc4c(N)n[nH]c4c3)nc(N)n2)C1 (stereo not drawn) [GSK2286096A]
- potency estimated from few doses ([2]; CATDS: 0.30892280218859702): 105 nM
- potency estimated from few doses [34]: 78.7 nM
- potency estimated from few doses [35]: 978 nM
- potency estimated from few doses [36]: 129 nM

Structure (SMILES): C[C@@H](Oc1cc(-n2cnc3ccc(OCC4CCN(C)CC4)cc32)sc1C(N)=O)c1ccccc1Cl [GSK571989A]
- potency estimated from few doses [37]: 1870 nM
- potency estimated from few doses [38]: 1600 nM
- potency estimated from few doses [39]: 1670 nM
- potency estimated from few doses [40]: 1540 nM
- potency estimated from few doses [41]: 185 nM

From PMC11062922 (Nature Chemical Biology, 2023)
